Results filed as inconclusive are left out. Entries that show only a call come without a potency. A number with no mark means an inactive call. Activity calls are given as the source filed them. The call rests on the fitted dose curve; in most records, active means well fitted inhibition curve with a large enough effect; inconclusive means small, poorly fitted or top-dose-only effect; inactive means no such curve, though single readings can be large or run the other way.
target: Rap guanine nucleotide exchange factor 3 (Homo sapiens) (UniProt O95398); experiment: Counterscreen qHTS for antagonist of cAMP-regulated guanine nucleotide exchange factor 3 (EPAC1) (AID 1645888); details: Rap1B-BODIPY-GDP nucleotide exchange, fluorescence; series mostly up to 154 µM;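 further: fluorescence loss as bound BODIPY-GDP is released from Rap1B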
Sequence (O95398 whole entry, looked up): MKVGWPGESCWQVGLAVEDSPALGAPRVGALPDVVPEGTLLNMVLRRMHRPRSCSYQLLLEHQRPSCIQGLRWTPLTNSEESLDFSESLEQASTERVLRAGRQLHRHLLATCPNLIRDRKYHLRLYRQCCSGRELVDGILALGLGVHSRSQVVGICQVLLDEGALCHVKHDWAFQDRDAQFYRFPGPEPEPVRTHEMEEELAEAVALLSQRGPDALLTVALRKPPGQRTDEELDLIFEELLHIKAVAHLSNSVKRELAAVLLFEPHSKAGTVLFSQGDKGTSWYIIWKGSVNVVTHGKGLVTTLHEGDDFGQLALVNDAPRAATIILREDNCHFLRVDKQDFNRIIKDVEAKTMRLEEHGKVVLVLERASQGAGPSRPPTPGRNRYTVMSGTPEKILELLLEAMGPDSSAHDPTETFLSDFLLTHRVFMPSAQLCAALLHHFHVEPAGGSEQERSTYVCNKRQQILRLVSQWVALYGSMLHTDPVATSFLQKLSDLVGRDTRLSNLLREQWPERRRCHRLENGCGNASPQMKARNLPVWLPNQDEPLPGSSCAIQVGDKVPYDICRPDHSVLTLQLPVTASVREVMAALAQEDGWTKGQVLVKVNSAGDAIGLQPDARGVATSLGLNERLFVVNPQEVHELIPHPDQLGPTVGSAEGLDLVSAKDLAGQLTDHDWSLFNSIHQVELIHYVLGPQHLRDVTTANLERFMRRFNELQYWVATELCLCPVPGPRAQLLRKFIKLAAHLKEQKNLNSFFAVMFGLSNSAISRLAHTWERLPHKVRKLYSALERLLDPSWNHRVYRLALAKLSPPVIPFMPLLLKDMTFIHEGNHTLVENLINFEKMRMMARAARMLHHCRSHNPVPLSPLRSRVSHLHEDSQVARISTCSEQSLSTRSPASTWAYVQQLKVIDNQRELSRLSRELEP
Outline: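 Measured: fluorescence of BODIPY-GDP bound to Rap1B, which falls as exchange proceeds. Conditions include 50 uM competing GDP, 5 and 30 min reads, and a later cAMP challenge for antagonist detection.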

| SMILES | Potency | activity change, negative = inhibition |
| --- | --- | --- |
| CCOc1cc(-c2ccc(OC(=O)c3ccccc3)c(OC)c2)cc(=O)c2c(C)oc(C)c12 | inactive |  |
| O=C(O)c1ccn2c(C(=O)c3ccc(Cl)cc3)c(-c3ccccc3)cc2c1 | inactive |  |
| Cc1cc(C)c(S(=O)(=O)c2ccccc2)c(OC(=O)c2c(F)cccc2F)n1 |  | 8% [at 30.8 µM] |
| CCc1ccc(/C=C2\SC(=S)N(CCCC(=O)Nc3ccccc3C(=O)O)C2=O)cc1 |  | 0.611% [at 30.8 µM] |
| Cc1ccc(NC(=O)CC2S/C(=N/N=C3\CCCc4ccccc43)NC2=O)cc1 (stereo not drawn) |  | -9.99% [at 30.8 µM] |
| Cc1ccc(Nc2c(-c3ccccn3)nc3cccc(C)n23)cc1 | inactive |  |
| COc1ccccc1-c1nnc(SCC(=O)c2ccc(C3CCCCC3)cc2)n1Cc1ccco1 | inactive |  |
| O=C(O)c1ccc(/C=N/NC(=O)c2cc(-c3ccc4c5c(cccc35)CC4)n[nH]2)cc1 | inactive |  |
| O=C(CSc1nc(O)cc(=O)n1-c1ccccc1)Nc1ccc2c3c(cccc13)CC2 |  | -9.82% [at 30.8 µM] |
| Oc1ccc(NCc2cccc(OCc3ccccc3)c2)cc1 | inactive |  |
| C#Cc1ccc([C@@H]2C=C(C(=O)OCC=C)O[C@H](OCc3ccc(CO)cc3)C2)cc1 |  | -8.75% [at 30.8 µM] |
| COCCN1C(=O)c2[nH]nc(-c3ccccc3O)c2C1c1ccc(Cl)c(Cl)c1 (stereo not drawn) | inactive |  |
| CC(C)Nc1nc(NC(C)C)nc(OCCOC(=O)c2ccccc2)n1 | inactive |  |
| CC(C)CNc1ncnc2onc(-c3ccc(Cl)cc3)c12 | inactive |  |
| COc1ccc(OC)c(NC(=O)C2(C)CCN2CCc2ccccc2)c1 (stereo not drawn) | inactive |  |
| Oc1ccc2ccccc2c1/C=N/c1nc2c(s1)CCCC2 | inactive |  |
| CCc1ccc2c(c1)NC(=O)C2(C)Cc1ccc(F)cc1 (stereo not drawn) |  | 16.2% [at 30.8 µM] |
| ON=C(c1ccccc1)c1ccc2c3c(cccc13)CC2 | inactive |  |
| Cc1ccc(C)c(OC(C)C(=O)Nc2ccc(S(=O)(=O)Nc3nccs3)cc2)c1 (stereo not drawn) | inactive |  |
| CC(=O)C(=Cc1ccc(Cl)cc1)C(=O)c1ccccc1 | inactive |  |
| Oc1ccc(Cc2ccc(Cl)cc2)c(O)c1 |  | -18.2% [at 30.8 µM] |
| CCOc1cc(CNc2ccc(O)cc2)cc(Cl)c1OCc1ccccc1 | inactive |  |
| COc1ccc(Nc2cc(C(=O)NCCCN3CCN(c4ccccc4F)CC3)c3ccccc3n2)c(OC)c1 | inactive |  |

Source: PubChem BioAssay (NCATS)
